Hit rate of the full screen: of about 340,000 compounds, about 990 (0.29%) were called active. This is one part of a sample in which actives are shown more often than they occur. Rule as the data show it: active = activation above about 18%; inactive = the rest.

Mu-type opioid receptor (Homo sapiens) + Delta-type opioid receptor (Homo sapiens), sequence (P35372 whole entry, looked up): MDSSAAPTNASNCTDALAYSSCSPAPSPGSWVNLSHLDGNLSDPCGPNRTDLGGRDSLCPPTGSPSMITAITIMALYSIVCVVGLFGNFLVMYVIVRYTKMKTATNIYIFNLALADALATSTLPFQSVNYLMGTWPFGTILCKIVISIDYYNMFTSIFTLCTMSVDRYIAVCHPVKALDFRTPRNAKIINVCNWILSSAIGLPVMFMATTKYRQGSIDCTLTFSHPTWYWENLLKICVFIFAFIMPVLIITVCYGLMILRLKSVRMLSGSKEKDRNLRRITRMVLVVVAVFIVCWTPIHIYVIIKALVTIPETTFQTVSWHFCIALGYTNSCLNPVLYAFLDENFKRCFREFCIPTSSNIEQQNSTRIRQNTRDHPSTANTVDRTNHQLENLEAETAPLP
Mu-type opioid receptor (Homo sapiens) + Delta-type opioid receptor (Homo sapiens), sequence (P41143 whole entry, looked up): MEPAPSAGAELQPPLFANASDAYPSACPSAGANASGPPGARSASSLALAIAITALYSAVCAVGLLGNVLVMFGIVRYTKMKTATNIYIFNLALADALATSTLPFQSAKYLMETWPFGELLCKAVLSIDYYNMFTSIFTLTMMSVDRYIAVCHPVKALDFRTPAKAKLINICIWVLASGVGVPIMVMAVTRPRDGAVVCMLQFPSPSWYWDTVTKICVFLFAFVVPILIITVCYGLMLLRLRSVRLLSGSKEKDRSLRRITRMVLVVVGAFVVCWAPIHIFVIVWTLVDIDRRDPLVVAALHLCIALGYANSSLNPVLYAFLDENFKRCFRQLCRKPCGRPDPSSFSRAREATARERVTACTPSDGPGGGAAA

The assay addresses Mu-type opioid receptor (Homo sapiens) + Delta-type opioid receptor (Homo sapiens) (UniProt P35372+P41143). Briefly: inducers of mu-delta opioid receptor heterodimers – cell-based, luminescence, primary screen (AID 504326).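 Also: 0% = vehicle-treated cells and 100% = reference agonist.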 As to conditions: cells, OPRM1-OPRD1 heterodimerization, at 9.3 µM, stronger effect = higher value.
For the molecule `CCOc1ccc(C(=O)Nc2ccc(S(=O)(=O)NCC3CCCO3)cc2)cc1OCC` (stereo not drawn), the activation was -4.05% (inactive). In the case of `COC(=O)CCCC1=CC2=C(c3ccccc3)C(=O)C(C)(OC(=O)C3CCCC3)C(=O)C2=CN1c1ccc(OC)cc1` (stereo not drawn) it was -1.53% (inactive); in that of `O=C(CC(c1ccccc1)c1ccccc1)NCC(O)c1ccc([N+](=O)[O-])cc1` (stereo not drawn), 2.4% (inactive); in that of `Cc1ccc2nc(-c3ccncc3)cc(C(=O)Nc3ccncc3)c2c1`, 24% (active). For the molecule `Cc1ccn(C(CC(=O)c2ccc(Br)cc2)C(=O)O)n1` (stereo not drawn), the activation was -1.91% (inactive). Take `O=C(NCCc1ccccc1)c1c[nH]c2ccc(F)cc2c1=O`: the activation was -1.1% (inactive).

For the molecule `Cc1ccc(CCN2CC(C(=O)NCCc3ccccc3)CC2=O)cc1` (stereo not drawn), the activation was -2.88% (inactive). In the case of `Cc1ccc(OCC(=O)Nc2ccc(N3CCN(C(=O)c4ccco4)CC3)cc2)c(C)c1` it was 2.18% (inactive); in that of `CCOC(=O)N1CCN(c2c(NCCN3CCN(c4ccccc4F)CC3)c(=O)c2=O)CC1`, -1.83% (inactive); in that of `CCCN1Cc2cccc(C(=O)NCc3ccccc3)c2C1=O`, -0.19% (inactive). Then `CC(C)(C)c1nnc2sc(SCC(O)=C(C#N)c3nc4ccccc4[nH]3)nn2c1=O`, with -3.45% (inactive). Then `CC(=O)Nc1ccc(S(=O)(=O)N(C)c2ccc(OCC(=O)OCC(=O)N3CCCCC3)cc2)cc1`, with -0.7% (inactive); and `CC1(C)C(C=C(Cl)Cl)C1C(=O)N(Cc1ccc(Cl)cc1)C1CCS(=O)(=O)C1` (stereo not drawn), with 0.69% (inactive); and `N#CC(C(=O)c1ccc(S(=O)(=O)N2CCCCCC2)cc1)c1nc2ccccc2[nH]1` (stereo not drawn), with 24.1% (active). As for `CN(Cc1ccccc1)C(=O)c1ccc(COc2ccccc2)cc1`, the activation was 1.93% (inactive). In the case of `N#C/C(=C(/O)Cc1cccc2ccccc12)c1nc2ccccc2s1` it was -0.06% (inactive); in that of `COc1cc(C(=O)N(Cc2ccc(N(C)C)cc2)C2CCS(=O)(=O)C2)cc(OC)c1OC` (stereo not drawn), -1.82% (inactive); in that of `CCC(C(=O)OCC(=O)Nc1ccc(C(=O)Nc2ccc(OC)cc2)cc1)c1ccccc1` (stereo not drawn), 19.4% (active). Then `CNC(=O)c1[nH]cnc1C(=O)N[C@@H](CC(C)C)C(=O)OC(C)(C)C`, with 0.92% (inactive); and `Cc1ccc(C2C(C#N)C(C#N)N3CCCN23)cc1` (stereo not drawn), with 0.61% (inactive); and `Cc1cc2c(cc1C)N(Cc1ccccc1)C1=NCCCN12`, with -3.79% (inactive).

For the molecule `CN(C)C(CNC(=O)c1cc2ccccc2o1)c1ccccc1` (stereo not drawn), the activation was 197% (active).

As to `CN1CCN(NC(=O)Nc2ccc(Br)cc2)CC1`, the activation was -3.59% (inactive).

Regarding `CN(C)C(CNC(=O)Cc1ccc([N+](=O)[O-])cc1)c1ccccc1` (stereo not drawn), the activation is 67.1% (active). Consider `COCCN(C(=O)CCC(=O)Nc1nccs1)C(C(=O)NCCC(C)C)c1ccc(F)cc1` (stereo not drawn), for which the activation was -1.57% (inactive). As to `Oc1cccc2ccc(/C=C/c3ccc(Br)s3)nc12`, the activation was 1.72% (inactive). With `O=C(CCl)N(Cc1cccc([N+](=O)[O-])c1)c1cccc(Cl)c1`, the activation is 31.3% (active). On to `COc1cccc(/C=N/Nc2ccc(S(=O)(=O)Nc3ccccc3C(=O)O)cc2[N+](=O)[O-])c1O`, for which the activation was -1.24% (inactive). Regarding `O=C(c1cccc([N+](=O)[O-])c1)N1CCN(Cc2ccccc2)CC1`, the activation is -2.62% (inactive). Then `COc1ccc(N2C(=O)c3ccccc3NC2c2ccc(OC)c(CN3CCOCC3)c2)cc1` (stereo not drawn), with -3.57% (inactive); and `CCC(C(=O)OCC(=O)Nc1c(Cl)cc(Cl)cc1Cl)c1ccccc1` (stereo not drawn), with 6.24% (inactive). Then `Cc1ccc(Nc2ccccc2N)cc1`, with 21.4% (active). With `Nc1ccc(C(=O)Nc2ccccc2N)cc1`, the activation is 2.04% (inactive). Then `O=C(CSc1nnc(CN2CCCC2)n1-c1ccc(F)cc1)c1ccc2c(c1)OCO2`, with -2.96% (inactive). In the case of `CN(CC(=O)NCCc1ccccc1)S(=O)(=O)c1cnc[nH]1` it was -1.45% (inactive); in that of `Cc1ccc(S(=O)(=O)N(CC(=O)Nc2cccnc2)c2ccc(Br)cc2)cc1`, 24.9% (active); in that of `OCC1(Cc2ccccc2)CCN(Cc2cc3ccccc3o2)CC1`, 0.65% (inactive). As for `C/C=C/C=C/C(=O)O`, the activation is -2.37% (inactive). With `C=C(C)COc1ccc(-c2nc(N)ncc2-c2ccccc2OC)c(O)c1`, the activation is 5.76% (inactive). Consider `O=C(NCc1ccccn1)c1cnc2sccn2c1=O`, for which the activation was -2.49% (inactive). In the case of `Cc1ccc(NC(=O)c2oc(=O)c3ccccc3c2-c2ccccc2)c(C)c1` it was -0.43% (inactive); in that of `Cc1cccc(OCC(=O)Nc2ccccc2F)c1`, -3.72% (inactive). With `COC(=O)c1ccc(C23CC4(C2)[C@H](CN(Cc2cccnc2)[C@@H]4c2ccccc2)C3c2ccc(Cl)nc2)cc1` (stereo partly drawn), the activation was 19.2% (active).

On to `Cc1ccc(CN2C(=O)N/C(=C/c3cc(C)n(-c4ccccn4)c3C)C2=O)cc1`, for which the activation is -1.23% (inactive). Turning to `CCNC(=S)N1CCN(c2ncccn2)CC1`, the activation was -2.13% (inactive). With `O=C(CC(=O)N/N=C\c1cccc(Cl)c1Cl)NCc1ccccc1`, the activation is 1.01% (inactive). Then `O=C1c2cccc3c([N+](=O)[O-])ccc(c23)C(=O)N1CC1CCCO1` (stereo not drawn), with 2.93% (inactive). Consider `Cc1cccc(Oc2c([N+](=O)[O-])c(=O)n(C)c3ccccc23)c1`, for which the activation is 1.78% (inactive). In the case of `CCOC(=O)c1sc(NC(=O)C2CSC3(C)CCC(=O)N23)nc1C` (stereo not drawn) it was -4.78% (inactive). Then `Cc1ccc(C(=O)NCC(c2cccs2)N(C)C)cc1S(=O)(=O)N1CCOCC1` (stereo not drawn), with 7.26% (inactive); and `COc1ccccc1CNC(=O)c1ccc(Cl)c(S(=O)(=O)N2CCCC2)c1`, with -1.63% (inactive); and `CC(NC(=O)c1ccccc1)C(=O)Nc1ccccc1` (stereo not drawn), with -3.96% (inactive).

Regarding `O=C(N1CCOCC1)N(Cc1ccccc1)c1ccccn1`, the activation was -1.92% (inactive).

On to `CCc1ccc(NC(=O)CS(=O)CC(=O)N2CCN(c3ccccc3F)CC2)cc1` (stereo not drawn), for which the activation was -0.39% (inactive).

As to `Cc1ccc(NC(=S)NC(NC(=O)Cc2cccc3ccccc23)C(Cl)(Cl)Cl)cc1` (stereo not drawn), the activation is 43.3% (active). Then `COc1ccc(/C=C2/S/C(=N/N=C3\CC4CCC3(C)C4(C)C)NC2=O)cc1` (stereo not drawn), with 0.11% (inactive). Then `O=C(NCc1cn2ccsc2n1)Nc1cccc(Cl)c1`, with -4.06% (inactive); and `CN(C)C(CNC(=O)c1ccc(S(=O)(=O)NCc2ccco2)cc1)c1ccccc1` (stereo not drawn), with 20.7% (active). For the molecule `COc1ccccc1C(=O)COC(=O)COc1ccc(C#N)cc1`, the activation was -3.44% (inactive). As to `CCOc1ccccc1-c1nc(CN2CCC(C(=O)N3CCOCC3)CC2)c(C)o1`, the activation was -0.49% (inactive). As for `Cc1ccc(CNC(=O)[C@@H](NC(=O)Cc2ccccc2)C(C)C)cc1`, the activation was 2.39% (inactive). For `Cc1cccc(N2CCN(C(=O)c3ccccc3NC(=O)C3CCCCC3C(=O)O)CC2)c1` (stereo not drawn), the activation is -1.68% (inactive). In the case of `COc1ccc(-n2nnnc2-c2nc3ccccc3s2)cc1` it was 20.4% (active); in that of `COc1cccc(CC2(CO)CCCN(Cc3nc(-c4cccs4)oc3C)C2)c1` (stereo not drawn), 0.45% (inactive).

Take `CC(C)(C)OC(=O)CNC(=O)c1[nH]cnc1C(=O)N[C@@H](Cc1ccccc1)C(=O)OCc1ccccc1`: the activation was 14.2% (inactive).

Regarding `Cc1ccc(Nc2nc(Cl)c(C=O)s2)cc1`, the activation was 4.48% (inactive).

With `CCNC(=O)CN(c1ccc(C)cc1)S(=O)(=O)c1ccc(SC)cc1`, the activation was -4.37% (inactive). Then `COCCCNC(=O)Cn1cc(/C=C(\C#N)C(=O)N2CCN(c3ccccc3)CC2)c2ccccc21`, with -0.49% (inactive); and `CC1CN(CCCOc2ccccc2-c2ccccc2)CC(C)O1` (stereo not drawn), with 4.64% (inactive); and `O=C1CC[C@H](O)CCN1[C@H](CSc1ccc(Br)cc1)Cc1ccccc1`, with -1.02% (inactive). Then `N#C/C(=C(/O)COC(=O)COc1ccc(Cl)cc1)c1nc2ccccc2[nH]1`, with 24.4% (active). `CC(C)Cc1nnc(NC(=O)CN2C(=O)NC3(CCCCC3)C2=O)s1`: the activation was -1.6% (inactive). For `COc1cc(C(=O)OC(C)C(=O)NCC2CCCCC2)cc(NC(=O)c2ccco2)c1OC` (stereo not drawn), the activation was 26.7% (active). In the case of `Cc1cc(NC(=O)c2cc3ccccc3o2)no1`, the activation is -2.3% (inactive). Then `COc1cc(/C=N/NC(=O)Cc2ccccc2)cc(OC)c1OC`, with -1.52% (inactive). As to `CN(C)c1ccc(/C=C2\NC(=S)N(Cc3ccccc3)C2=O)cc1`, the activation is 0.84% (inactive). In the case of `O=C(Nc1ncccc1O)c1ccc(S(=O)(=O)N2CCCCCC2)cc1` it was -4.61% (inactive); in that of `CC(c1cccnc1)N(CCN(C)C)C(=O)Nc1ccc(Cl)c(Cl)c1` (stereo not drawn), 35.5% (active); in that of `CCN(CC)P(=O)(Nc1ccc(SC(F)F)cc1)c1ccc(N(C)C)cc1NC(=O)c1ccco1` (stereo not drawn), -0.5% (inactive). In the case of `O=C(CNC(=O)c1ccccc1F)c1ccc(Br)cc1` it was -3.5% (inactive); in that of `COc1ccc(CCNC(=O)C(Sc2ccccn2)c2ccccc2)cc1OC` (stereo not drawn), -2.64% (inactive). For `CC(NC(=O)C(C)(C)C)C(c1cccs1)N1CCN(Cc2ccccc2)CC1` (stereo not drawn), the activation is -1.34% (inactive).

Regarding `CCOc1ccc(NC(=O)C2CC(=O)N=C(N)S2)cc1` (stereo not drawn), the activation is -2.05% (inactive). In the case of `O=C(/C=C/c1cnc2ccccc2n1)NC1CCCCCC1` it was -1.86% (inactive); in that of `C=CCOc1c2ccc(C(=O)N(CC)c3ccc(OC)cc3)cc2nn1C`, 0.36% (inactive). Then `CN(CC(=O)Nc1ccc(Cl)cc1)C(=O)c1ccc(COc2ccccc2)cc1`, with 22.2% (active); and `COc1ccc(NC(=O)CCCN2C(=O)C(c3ccccc3)Oc3cccnc32)cc1` (stereo not drawn), with 2.07% (inactive); and `CCCC1(C(=O)OC)NC(c2ccco2)C2C(=O)N(C)C(=O)C21` (stereo not drawn), with -1.73% (inactive).

As for `CCc1ccc(N(CC(=O)NCc2cccnc2)S(=O)(=O)c2ccccc2)cc1`, the activation is -1.13% (inactive). For `O=C(NC1=CC(=O)c2ccccc2C1=O)c1ccccc1`, the activation is 20% (active). `COc1ccc(C(CCN(Cc2ccc(OC)c(OC)c2)C(=O)CCl)c2ccccc2)cc1` (stereo not drawn): the activation is 91.3% (active). `CC(Sc1nnc(CNC(=O)c2ccccc2F)n1C)C(=O)Nc1nccs1` (stereo not drawn): the activation is -0.21% (inactive). As for `COc1ccccc1C(CNC(=O)c1ccc(C)c(S(=O)(=O)N2CCCCC2)c1)N(C)C` (stereo not drawn), the activation was 33.2% (active).

For the origin of these results see PubChem BioAssay AID504326 (The Scripps Research Institute Molecular Screening Center, 2011).
